JMJD2E inh = blocks human JMJD2E demethylase activity; B2RXH2; JMJD2E catalytic domain, FDH-coupled NADH fluorescence (FDH is formaldehyde dehydrogenase); Potency, µM (titrated, usually from 57.1 µM), without a hit: top-dose activity change, negative = inhibition, usual class: inhibitors; actives 1.6% (n = 230,000); active means well fitted inhibition curve with a large enough effect, not every such curve was filed as active; inconclusive means small, poorly fitted or top-dose-only effect, or another doubt; inactive means no such curve, though single readings can be large or run the other way;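 further: potency means the concentration at half of the fitted maximal effect; 0% = wells with enzyme and -100% = buffer wells without enzyme; nearly all actives have a fitted effect of over 50% in size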
CBFb-RUNX1 inh = blocks binding between human CBF-beta and RUNX1; Q01196+Q13951; AlphaScreen CBFb-His/RUNX1-biotin binding, biochemical; Potency, µM (highest dose often 59.8 µM), for inactives: top-dose activity, negative = inhibition, usual class: inhibitors; 230,000 tested, under 10 active; further: % of control where 0% means no effect
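CBF-beta (His) and RUNX1 (biotin), 30 nM each; 20 min preassociation; + compound, 15 min; + beads 50 ng each (Ni, streptavidin), 90 min; RT; AlphaScreen read.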
HTT ATP protect = protects HTT-Q103 PC12 cells, measured by ATP; Potency, µM (highest dose often 56.4 µM), for inactives: cytoprotection (ATP increase), hits mostly activators; AID 1471; actives 0.14% (n = 230,000); PC12 HTT-Q103 induced, cytoprotection, ATP luminescence, 40 h; further: potency means the concentration at half of the fitted maximal effect; % of control where 0% means no effect; nearly all actives have a fitted effect of over 45% in size
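ATP quantification (ATPlite) reports survival of PC12 cells in which tebufenozide, 100 nM final, switches on Htt exon 1 with 103 glutamines linked to GFP; compounds are titrated.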
HTT aggregate = reduces HttQ103-GFP aggregates in PC12 cells; AID 1688; actives 1.1% (n = 220,000); PC12 HttQ103-GFP aggregates, Acumen cytometry, 40 h; Potency, µM (highest dose often 46.1 µM), for inactives: at the top dose activity change, negative = inhibition, most hits filed as inhibitors; further: potency means the concentration at half of the fitted maximal effect; on the % scale 0 is the no-effect control and ±100 the full control effect; nearly all actives have a fitted effect of over 60% in size
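PC12 cells stably carrying ecdysone-inducible HTT exon 1 Q103–GFP were induced with tebufenozide (100 nM final) and treated with library compounds in titration. GFP aggregates in lysates were counted by laser scanning cytometry.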
HPGD inh = HPGD (human) dehydrogenase inhibition. purified HPGD, NADH fluorescence kinetic, PGE2 substrate. actives 4.3% (n = 150,000). Potency, µM, inactives show top-dose activity change, negative = inhibition, hits mostly inhibitors. P15428; active means well fitted inhibition curve with a large enough effect, not every such curve was filed as active; inconclusive means small, poorly fitted or top-dose-only effect, or another doubt; inactive means no such curve, though single readings can be large or run the other way; further: potency means the concentration at half of the fitted maximal effect; on the % scale 0 is the no-effect control and ±100 the full control effect
Target sequence (P15428 whole entry, looked up): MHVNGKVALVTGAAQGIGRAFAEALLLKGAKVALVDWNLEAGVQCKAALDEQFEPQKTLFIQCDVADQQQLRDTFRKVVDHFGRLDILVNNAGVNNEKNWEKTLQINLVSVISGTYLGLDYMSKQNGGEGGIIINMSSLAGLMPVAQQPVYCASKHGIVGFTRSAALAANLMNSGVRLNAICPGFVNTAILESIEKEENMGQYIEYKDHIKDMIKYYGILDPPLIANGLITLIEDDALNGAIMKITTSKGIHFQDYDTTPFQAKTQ
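20 nM HPGD preincubated 15 min at room temperature with compound in 50 mM Tris-HCl pH 8, 0.01% Tween 20. Started with 1 mM NAD+ and 30 uM prostaglandin E2; NADH fluorescence (360/450 nm) read 5 times over 30-s intervals, last minus first.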
ALDH1A1 inh = ALDH1A1 (human) enzyme inhibition. P00352. Purified ALDH1A1, NADH fluorescence, propionaldehyde substrate. Potency, µM (highest dose often 75.3 µM), without a hit: top-dose activity, negative = inhibition, hits mostly inhibitors. actives 7.3% (n = 220,000); active means well fitted inhibition curve with a large enough effect, not every such curve was filed as active; inconclusive means small, poorly fitted or top-dose-only effect, or another doubt; inactive means no such curve, though single readings can be large or run the other way;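 further: potency means the concentration at half of the fitted maximal effect; plate controls were no enzyme wells and a reference inhibitor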
Numbers without * were called inactive; [ ] = dose if it differs, or a comment. Hits are enriched below; roughly 9.8% of the tested compounds scored in any of these assays. Unless noted, the call rests on the fitted dose curve; in most records, active means well fitted curve in the direction sought with a large enough effect; inconclusive means small, poorly fitted or top-dose-only effect, or another doubt; inactive means no such curve, though single readings can be large; an effect the other way counts as inactive or inconclusive.

For COc1ccc(CCC(=O)N2CCN(S(=O)(=O)c3ccc4ccccc4c3)CC2)cc1 the results were JMJD2E inh -16.3%, CBFb-RUNX1 inh 1.5%, HTT ATP protect -14.2%, HTT aggregate inconclusive, HPGD inh -18.9% and ALDH1A1 inh 14.1µM*.
For Cc1cc(=O)[nH]c(SCc2nnc(-c3ccccc3)o2)n1 the results were JMJD2E inh -5.7%, CBFb-RUNX1 inh -0.4%, HTT ATP protect -7.9%, HTT aggregate 4.8%, HPGD inh -22.3% and ALDH1A1 inh -3.4%.
For FC(F)(F)c1ccc(C2[C@H]3CN(CC4CCCCC4)[C@H](c4ccccc4)C34CC2(c2cccnc2)C4)cc1 (some centres not stated) the results were JMJD2E inh -2.8%, CBFb-RUNX1 inh 2.6%, HTT ATP protect -11.1%, HTT aggregate -16.8%[9.22 µM], HPGD inh -3.9% and ALDH1A1 inh -2.7%.
Screening COCCNC(=O)CSc1nc(-c2ccccc2)cs1 returned JMJD2E inh 1.7%, CBFb-RUNX1 inh 6.8%, HTT ATP protect -35.7%, HTT aggregate 5.5%, HPGD inh 31.6µM* and ALDH1A1 inh 0.4%.
`CCC(NC(=O)CCl)c1ccc(C)cc1` (configuration not stated) gave JMJD2E inh -9.3%, CBFb-RUNX1 inh -1.9%, HTT ATP protect 54.2%, HTT aggregate -7.9%[9.22 µM] and ALDH1A1 inh 8.91µM*.
`CCCOC(=O)Nc1cccc(C(C)=O)c1` gave JMJD2E inh -8.8%, CBFb-RUNX1 inh -0.5%, HTT ATP protect 10.8%[10 µM], HTT aggregate 4.6%, HPGD inh 10µM* and ALDH1A1 inh -1.5%.
Screening O=C(O)c1ccc(N2CC3CC(C2)c2cccc(=O)n2C3)c(NC(=S)Nc2ccc(Cl)cc2Cl)c1 (configuration not stated) returned JMJD2E inh -12.3%, CBFb-RUNX1 inh 4.2%, HTT ATP protect -36.9%, HTT aggregate -7.4% and ALDH1A1 inh 15.8µM*.
`COc1ccc([C@H]2OCC3C2CO[C@@H]3c2ccc(OC)c(OC)c2)cc1OC` (some centres not stated) gave CBFb-RUNX1 inh 0.0%.
`CC1CCc2nn(CC(=O)NC3CCCC(C)C3C)cc2C1` (configuration not stated) gave JMJD2E inh 4.8%, CBFb-RUNX1 inh 7.9%, HTT ATP protect 4.1%, HTT aggregate -4.4%, HPGD inh 14.1µM* and ALDH1A1 inh 2.3%.
CCOC(=O)c1c(NC(=O)C2CC2)sc(C)c1CC was read as JMJD2E inh 0.1%, CBFb-RUNX1 inh 5.3%, HTT aggregate -23.8%, HPGD inh inconclusive and ALDH1A1 inh 22.4µM*.
CCc1ccc(Nc2n[n+](C)c(-c3ccc(C(=O)O)cc3)s2)cc1 was read as JMJD2E inh inconclusive, CBFb-RUNX1 inh 7.3%, HTT ATP protect 11.2%[10 µM] and HTT aggregate -13.0%[9.22 µM].
CC1CCN(Cc2ccc(NC(=O)C3CCN(c4nnc(-n5cccc5)s4)CC3)cc2)CC1 was read as JMJD2E inh -9.6%, CBFb-RUNX1 inh 12.9%, HTT ATP protect 11.3%[10 µM], HTT aggregate -1.5%, HPGD inh -8.4% and ALDH1A1 inh 1.6%.
Screening Cc1ccc(N2C(=N)SCC2=O)cc1Cl returned JMJD2E inh 4.4%, CBFb-RUNX1 inh -1.9%, HTT ATP protect 9.7%[10 µM], HTT aggregate 14.6%, HPGD inh 14.1µM* and ALDH1A1 inh inconclusive.
O=C(O)C(Sc1ccc(Cl)cc1)Sc1ccc(Cl)cc1 was read as HTT ATP protect 3.7%[10 µM], HPGD inh -13.0% and ALDH1A1 inh 10.4%[13.5 µM].
`CC(=O)N(C)C1=C(O)c2ccccc2C(=O)C1=O` gave JMJD2E inh -9.1%, CBFb-RUNX1 inh 4.1%, HTT ATP protect inconclusive, HTT aggregate -15.3%, HPGD inh -15.9% and ALDH1A1 inh inconclusive.
Screening Cc1cccc(Cn2cnc3c(nnn3Cc3ccc(Cl)cc3)c2=O)c1 returned JMJD2E inh 16.9%, CBFb-RUNX1 inh -0.7%, HTT ATP protect -16.4%, HTT aggregate -0.5%, HPGD inh 12.6µM* and ALDH1A1 inh 18.3%.
`COC(=O)c1cccc(C23CC4(C2)[C@H](CN(C)[C@@H]4c2ccccc2)C3c2ccc(Cl)nc2)c1` (some centres not stated) gave JMJD2E inh -3.6%, CBFb-RUNX1 inh -5.0%, HTT ATP protect -18.9%, HPGD inh -6.6% and ALDH1A1 inh -4.6%.
